Experimental data: the supplement of paper PMC7726561

Biological target: HLA-C*04:01
Test: thermal melting temperature (Tm) of peptide-HLA complex; higher = more thermostable pHLA complex
Method: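 Endogenous HLA-C*04:01 ligands were detected in the thermostability assays of both the C1R-A*02:01 and C1R-B*07:02 lines. Lysates were heated 10 min at 37-73 °C and pHLA immunoprecipitated with W6/32. Peptides were quantified by DIA-MS and Tm was taken from a logistic sigmoid fit.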

Sequence	thermal melting temperature (C1R-A*02:01)	thermal melting temperature (C1R-B*07:02)
VFDPVTKL	48.3 °C	48.6 °C
IWDETPLYF	50.8 °C	51.8 °C
AWEERETIL	57.8 °C	56.3 °C
FYDERIVVV	63.9 °C	62.3 °C
VFDVLDGEEM	53.4 °C	60.9 °C
FYDVQFKEL	53.1 °C	52.5 °C
FFDEVVKQM	58.8 °C	60.5 °C
VFDEAIRAV	61.2 °C	61.5 °C
TFDPMTRQI	54.1 °C	57 °C
TFDSTIHF	55.9 °C	58 °C
SFDLLPREF	54.7 °C	55.9 °C
AWDKEPVLV	57.8 °C	57.6 °C
SFDSALQSV	56.4 °C	60.7 °C
FWDPSVNLF	53.7 °C	52.4 °C
SFDPSRTF	53.7 °C	52.8 °C
AWDIAIATM	50.9 °C	49.6 °C
FWDDAVKEV	46.6 °C	48.3 °C
TYEGKPIFL	52.9 °C	51.5 °C
FYDLYGGEKF	48.8 °C	48.5 °C
VFPKEPVEL	52.4 °C	52.2 °C
VIDEPVRL	50 °C	50.3 °C
LFHPSNVEM	46 °C	46.4 °C
VFDEAVRV	52.4 °C	50.6 °C
LFDLGGQYL	48.8 °C	44.5 °C

Sequence	thermal melting temperature (C1R-A*02:01)	thermal melting temperature (C1R-B*07:02)
SFDTGFTSF	48.1 °C	46.1 °C
AHDVDPIEL	45.7 °C	46.9 °C
LWDSAVSHF	55.1 °C	55.6 °C
LFDDIDHNM	52.6 °C	53.7 °C
FFEVSPVSF	49.9 °C	46.6 °C
KFDPVGEIL	55.9 °C	54.9 °C
TYDLQESNV	57.5 °C	55.5 °C
IFSEKPVFV	60 °C	57 °C
HYDPATEEF	60.2 °C	58.2 °C
QFDNYGEEF	50.8 °C	55.5 °C
MFDKDVVML	48.9 °C	54.6 °C
IYDVQHANL	50.7 °C	53 °C
HYDEQQNFF	53.5 °C	53.3 °C
VLDDKLVFV	61.8 °C	48.9 °C
TFDVAPSRLDF	60.1 °C	62.2 °C
YFDPANGKF	57.6 °C	57.5 °C
SFDDTNEKF	49.8 °C	48.2 °C
VTDPRVVDL	53.8 °C	52.7 °C
NPDDVFREF	61.2 °C	62.7 °C
SYDPTIENTF	54.9 °C	58.1 °C
HFDPEVYL	54.6 °C	53.2 °C
IYDPNLAFL	58.9 °C	56 °C
VWDLFPEADKV	54.5 °C	52.4 °C
